The values below come from PubChem BioAssay (EPA / NIEHS).

Active and inactive are the calls of the source. Rule for the calls: active = hit-call score of the fitted dose curve at least 0.9, where 1 is the maximum; inactive = score below 0.9.

Common to all, as to conditions: primary human HUVEC with PBMC; actives raise or lower the signal
Read-out in experiment [1]: Monocyte Chemoattractant Protein-1 (MCP1), CCL2 (gene 6347)
Briefly: BSK_LPS_MCP1: BioMAP Diversity Plus: LPS Assay for Monocyte Chemoattractant Protein-1 (MCP1) Biomarker Activity (AID 2283081).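 For AC50: co-culture stimulated with LPS; secreted MCP-1 protein quantified by ELISA in culture supernatant.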 An outline of the steps:
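Secreted MCP-1 read by ELISA at 24 h post-dosing in an LPS-activated co-culture of endothelial cells with peripheral blood mononuclear cells. Fits run in both directions, DMSO as baseline; parallel SRB staining tracks overt cytotoxicity.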

Read-out in experiment [2]: Macrophage colony-stimulating factor (MCSF), CSF1 (gene 1435)
Briefly: BSK_LPS_MCSF: BioMAP Diversity Plus: LPS Assay for Macrophage colony-stimulating factor (MCSF) Biomarker Activity (AID 2283083). The method, boiled down:
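Bidirectional fitting against DMSO was applied to M-CSF levels read by ELISA at 24 h post-dose. The system pairs human umbilical vein endothelium with peripheral blood mononuclear cells; parallel SRB staining tracked cytotoxicity.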

Read-out in experiment [3]: Tissue Factor, F3 (gene 2152)
Briefly: BSK_LPS_TissueFactor: BioMAP Diversity Plus: LPS Assay for Tissue Factor Biomarker Activity (AID 2283084). An outline of the steps:
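Compound was added to an endothelial cell/PBMC co-culture, and after 24 h tissue factor (CD142) was read by ELISA. Gain or loss of signal was fitted against a DMSO baseline, and parallel SRB staining (560 nm) tracked overt cytotoxicity.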

Read-out in experiment [4]: Tumor necrosis factor (Homo sapiens) (UniProt P01375)
Briefly: BSK_LPS_TNFa: BioMAP Diversity Plus: LPS Assay for Tumour Necrosis Factor alpha (TNFa) Biomarker Activity (AID 2283085).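 For AC50: TNFa protein level quantified by ELISA in the co-culture.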 The method, boiled down:
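TNFa was quantified by ELISA in LPS-activated co-cultures of human endothelial cells and PBMC, 24 h post-dosing. Both increases and decreases versus DMSO were fitted.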

Read-out in experiment [5]: Vascular cell adhesion molecule 1 (VCAM1), VCAM1 (gene 7412)
Briefly: BSK_LPS_VCAM1: BioMAP Diversity Plus: LPS Assay for Vascular cell adhesion molecule 1 (VCAM1) Biomarker Activity (AID 2283086). The method, boiled down:
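VCAM-1 quantified by ELISA in an LPS-activated co-culture of human endothelial cells and peripheral blood mononuclear cells, read 24 h post-treatment. Fitted in both directions versus DMSO; parallel SRB staining flags overt cytotoxicity.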

Read-out in another experiment: CD38, CD38 (gene 952)
Briefly: BSK_SAg_CD38: BioMAP Diversity Plus: SAg Assay for CD38 Biomarker Activity (AID 2283087). The method, boiled down:
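CD38 quantified by ELISA (fluorescence) in a superantigen-activated endothelial cell–PBMC co-culture at 24 h post-dose. Activity fitted in both directions relative to DMSO; parallel SRB and Alamar Blue cytotoxicity read-outs.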

Read-out in a further experiment: CD40, CD40 (gene 958)
Briefly: BSK_SAg_CD40: BioMAP Diversity Plus: SAg Assay for CD40 Biomarker Activity (AID 2283088). An outline of the steps: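 CD40 is measured by fluorescence ELISA in an endothelial/PBMC primary human co-culture at 24 h post-dose. Fitting is bidirectional, DMSO baseline. Parallel SRB staining (560 nm) flags cytotoxicity.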

Read-out in a further experiment: CD69, CD69 (gene 969)
Briefly: BSK_SAg_CD69: BioMAP Diversity Plus: SAg Assay for CD69 Biomarker Activity (AID 2283089).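 For AC50: cell surface CD69 protein quantified by ELISA with fluorescence detection.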 An outline of the steps: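 ELISA, fluorescence read-out: CD69 on human umbilical vein endothelial cell + PBMC co-culture, 24 h post-dosing. Gain or loss of signal fitted bidirectionally against DMSO baseline.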

Read-out in experiment [6]: Monocyte Chemoattractant Protein-1 (MCP1), CCL2 (gene 6347)
Briefly: BSK_SAg_MCP1: BioMAP Diversity Plus: SAg Assay for Monocyte Chemoattractant Protein-1 (MCP1) Biomarker Activity (AID 2283090). The method, boiled down:
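Values derive from bidirectional fitting of ELISA-measured MCP1 against DMSO controls. Readings were taken 24 h after dosing human vascular endothelial cells co-cultured with peripheral blood mononuclear cells under superantigen stimulation.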

Sequence of Tumor necrosis factor (Homo sapiens) (P01375 whole entry, looked up): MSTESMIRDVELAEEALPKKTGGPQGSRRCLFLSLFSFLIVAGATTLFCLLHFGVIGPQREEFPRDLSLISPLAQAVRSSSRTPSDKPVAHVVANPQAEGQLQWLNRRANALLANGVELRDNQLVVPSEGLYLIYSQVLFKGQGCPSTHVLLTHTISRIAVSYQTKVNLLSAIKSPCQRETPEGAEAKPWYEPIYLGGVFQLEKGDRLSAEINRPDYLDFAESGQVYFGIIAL

As to `O=C(O)C(F)(F)C(F)(F)C(F)(F)C(F)(F)C(F)(F)F`, the outcome was “inactive” in [1]; “inactive” in experiment [2]; “inactive” in [3]; “inactive” in [4]; “inactive” in experiment [5]; “inactive” with CD38, CD38 (gene 952). Also, the outcome with CD40, CD40 (gene 958) is “inactive”; in the experiment with CD69, CD69 (gene 969), “inactive”; in [6], “inactive”.
`Nn1cnnc1`: the outcome in experiment [1] is “inactive”; in [2], “inactive”; in [3], “inactive”; in [4], “inactive”; in experiment [5], “inactive”; with CD38, CD38 (gene 952), “inactive”. Moreover, the outcome in the experiment with CD40, CD40 (gene 958) was “inactive”; with CD69, CD69 (gene 969), “inactive”; in experiment [6] it was “inactive”.
Consider `CC(C)(O)C(=O)Nc1ccc([N+](=O)[O-])c(C(F)(F)F)c1`, for which the outcome is “inactive” in experiment [1]; “inactive” in [3]; “inactive” in experiment [4]; “inactive” in [5]; “inactive” with CD38, CD38 (gene 952); “inactive” with CD40, CD40 (gene 958). Besides, the outcome with CD69, CD69 (gene 969) was “inactive”; in [6] it was “inactive”. In addition, the AC50 in experiment [2] is 23.1 µM (active).
For the compound `CCC(C)(CC)c1cc(NC(=O)c2c(OC)cccc2OC)on1`, the outcome in [1] is “inactive”; in experiment [2], “inactive”; in experiment [3], “inactive”; in [4] it was “inactive”; in experiment [5], “inactive”; in the experiment with CD38, CD38 (gene 952) it was “inactive”. For the same compound, the outcome with CD40, CD40 (gene 958) was “inactive”; in the experiment with CD69, CD69 (gene 969) it was “inactive”; in experiment [6], “inactive”.
In the case of `O=C(NC(=O)c1cc(F)c(F)cc1Cl)Nc1cc(F)ccc1N1CCC(C(=O)O)CC1`, the outcome in experiment [1] was “inactive”; in experiment [2], “inactive”; in experiment [3], “inactive”; in experiment [5], “inactive”; in the experiment with CD38, CD38 (gene 952), “inactive”; with CD40, CD40 (gene 958), “inactive”. Moreover, the outcome with CD69, CD69 (gene 969) is “inactive”; in experiment [6], “inactive”. Moreover, the half-maximal activity concentration (AC50) in [4] was 10 µM (active).
In the case of `Cc1cccc(C)c1N`, the outcome in experiment [1] was “inactive”; in [2], “inactive”; in [3] it was “inactive”; in experiment [4], “inactive”; in [5] it was “inactive”; in the experiment with CD38, CD38 (gene 952) it was “inactive”. Further, the outcome with CD40, CD40 (gene 958) is “inactive”; with CD69, CD69 (gene 969) it was “inactive”; in experiment [6], “inactive”.
Turning to `CC(C)(c1ccccc1)c1ccc(O)cc1`, the half-maximal activity concentration (AC50) in experiment [1] is 35.2 µM (active); in [2], 33.6 µM (active); in experiment [3], 32.2 µM (active); in experiment [4], 31.5 µM (active); in experiment [5] it was 33.4 µM (active); with CD38, CD38 (gene 952), 31.2 µM (active). The AC50 with CD40, CD40 (gene 958) is 31.1 µM (active); with CD69, CD69 (gene 969) it was 37.9 µM (active); in [6] it was 36.1 µM (active).
As to `CCC(=O)O[C@H]1CC[C@H]2[C@@H]3CCC4=CC(=O)CC[C@]4(C)[C@H]3CC[C@]12C`, the AC50 was 25.5 µM (active) in experiment [1]; 26 µM (active) in experiment [2]; 30.8 µM (active) in experiment [3]; 32.1 µM (active) in experiment [4]; 30.5 µM (active) in experiment [5]; 36 µM (active) with CD38, CD38 (gene 952). The AC50 was 31.9 µM (active) with CD40, CD40 (gene 958); 31.1 µM (active) with CD69, CD69 (gene 969); 30.1 µM (active) in [6].
Turning to `CC#Cc1cc(C)nc(Nc2ccccc2)n1`, the outcome in experiment [1] was “inactive”; in experiment [2] it was “inactive”; in experiment [3], “inactive”; in experiment [4], “inactive”; in [5] it was “inactive”; in the experiment with CD38, CD38 (gene 952), “inactive”. Besides, the outcome with CD40, CD40 (gene 958) is “inactive”; with CD69, CD69 (gene 969), “inactive”; in experiment [6], “inactive”.
Consider `CC1=C2C[C@H]3[C@@H](CC=C4C[C@@H](O)CC[C@@]43C)[C@@H]2CC[C@]12O[C@@H]1C[C@H](C)CN[C@H]1[C@H]2C`, for which the outcome in experiment [1] was “inactive”; in experiment [2], “inactive”; in experiment [3], “inactive”; in experiment [4], “inactive”; in experiment [5] it was “inactive”; with CD38, CD38 (gene 952), “inactive”. In addition, the outcome was “inactive” with CD40, CD40 (gene 958); “inactive” in the experiment with CD69, CD69 (gene 969); “inactive” in experiment [6].
For `CCNc1nc(NC(C)C)nc(SC)n1`, the outcome in experiment [1] is “inactive”; in experiment [2], “inactive”; in experiment [3], “inactive”; in [5], “inactive”; in the experiment with CD40, CD40 (gene 958) it was “inactive”; with CD69, CD69 (gene 969) it was “inactive”. Besides, the outcome in [6] was inactive. Besides, the AC50 in experiment [4] is 5.99 µM (active); in the experiment with CD38, CD38 (gene 952) it was 14.9 µM (active).
As to `C=CC(N)=O`, the outcome is “inactive” in experiment [1]; “inactive” in experiment [2]; “inactive” in experiment [3]; “inactive” in [4]; “inactive” in experiment [5]; “inactive” with CD38, CD38 (gene 952). For the same compound, the outcome with CD40, CD40 (gene 958) is “inactive”; in the experiment with CD69, CD69 (gene 969), “inactive”; in [6] it was “inactive”.
On to `c1cc2ccc3cccc4ccc(c1)c2c34`, for which the result in [1], in [2], in [3], in experiment [4], in experiment [5] and in [6] was inactive. For the same compound, the half-maximal activity concentration (AC50) was 11.5 µM (active) in the experiment with CD38, CD38 (gene 952) and 4.13 µM (active) with CD69, CD69 (gene 969).
In the case of `CO/C=C(/C(=O)OC)c1ccccc1COc1cccc(C(F)(F)F)n1`, the AC50 in experiment [1] is 4.01 µM (active); in [2], 12 µM (active); in experiment [4], 0.783 µM (active); in experiment [5] it was 13.4 µM (active); in the experiment with CD38, CD38 (gene 952), 6.48 µM (active); with CD40, CD40 (gene 958), 7.75 µM (active). For the same compound, the concentration at half-maximal activity (AC50) in the experiment with CD69, CD69 (gene 969) was 5.07 µM (active); in [6], 8.9 µM (active). Also, the result in experiment [3] was inactive.
In the case of `Cc1cc(O)ccc1Cl`, the outcome in [1] was “inactive”; in experiment [2], “inactive”; in experiment [3], “inactive”; in experiment [4], “inactive”; in [5] it was “inactive”; in the experiment with CD38, CD38 (gene 952), “inactive”. For the same compound, the outcome in the experiment with CD40, CD40 (gene 958) was “inactive”; with CD69, CD69 (gene 969) it was “inactive”; in experiment [6], “inactive”.
For `C[C@]12CCC(=O)C=C1CC[C@@H]1[C@@H]2CC[C@]2(C)C(=O)CC[C@@H]12`, the outcome in [1] was “inactive”; in experiment [2], “inactive”; in [3], “inactive”; in [4], “inactive”; in experiment [5] it was “inactive”; with CD38, CD38 (gene 952), “inactive”. Besides, the outcome was “inactive” with CD40, CD40 (gene 958); “inactive” with CD69, CD69 (gene 969); “inactive” in [6].
In the case of `CCCCCCCCCc1ccc(O)cc1`, the AC50 in [1] was 32.2 µM (active); in experiment [2], 23.6 µM (active); in experiment [3], 31.3 µM (active); in experiment [4], 36.5 µM (active); in experiment [5], 22 µM (active); with CD38, CD38 (gene 952) it was 15.9 µM (active). The concentration at half-maximal activity (AC50) with CD40, CD40 (gene 958) is 20.3 µM (active); in the experiment with CD69, CD69 (gene 969), 22.7 µM (active); in [6] it was 29.8 µM (active).
`C[C@]12CCC(=O)C=C1CC[C@@H]1[C@@H]2CC[C@@]2(C)[C@H]1CC[C@]2(C)O`: the outcome was “inactive” in experiment [1]; “inactive” in experiment [2]; “inactive” in [3]; “inactive” in experiment [4]; “inactive” in experiment [5]; “inactive” with CD38, CD38 (gene 952). The outcome with CD40, CD40 (gene 958) was “inactive”; with CD69, CD69 (gene 969) it was “inactive”; in [6] it was “inactive”.

Usually AC50 stands for the midpoint of the concentration-response curve, whichever way the signal moves.
